# Measured values: PubChem BioAssay (Tox21)
# Records with an inconclusive call do not appear. Calls of active or inactive are those of the source. Calls come from the whole dose curve; as a rule, active = well fitted cell-killing curve with a large enough effect in the repeat runs; inconclusive = weak or mixed curves, or effect the other way; inactive = flat fitted curve, though single readings scatter.
# Assay: qHTS assay to identify small molecule agonists of the TGF-beta/Smad signaling pathway - cell viability counter screen (AID 1346829); note: top concentration of the series differs between compounds; nearly all actives have a fitted effect of over 45% in size
# Settings: SBE-bla HEK293T viability, CellTiter-Glo luminescence, 5 h; series mostly up to 76.8 µM; activity change, negative = cytotoxicity: at the top concentration
# Description: National Center for Advancing Translational Sciences [NCATS]
# NIH Chemical Genomics Center [NCGC]
# U.S. Environmental Protection Agency [EPA]
# National Institutes of Environmental Health Sciences [NIEHS]
# National Toxicology Program [NTP]
# U.S. Food and Drug Administration [FDA]
# Transforming growth factor beta (TGF-beta) superfamily consists of a large number of structurally related dimeric proteins that act as hormones or local mediators in regulating a wide range of biological functions. This superfamily includes TGF-betas themselves, the bone morphogenetic proteins (BMPs) and the activins. These ligands induce oligomerization of serine/threonine receptor kinases and phosphorylate the cytoplasmic signaling molecules of Smad protein family. CellSensor SBE-bla HEK 293T cell line (Life Technologies, Carlsbad, CA), responsive to TGF-beta was used to screen Tox21 10K compound library for identification of agonists/antagonists of the Smad signaling pathway. This cell line contains a beta-lactamase reporter gene under control of the Smad binding element (SBE) stably integrated into HEK 293T cells. Also cytotoxicity of the compounds was tested in parallel by measuring the cell viability using CellTiter-Glo assay system in the same wells.
# Tox21 Assay Protocol Summary:
# SBE-bla HEK 293T cells were dispensed at 4,000/well in 6 uL of assay medium into black wall/clear-bottom 1536-well plates using a Multidrop Combi (ThermoFisher Scientific, Waltham, MA) dispenser. After the assay plates were incubated at 37 C and 5% CO2 for an overnight, 23 nL of compounds dissolved in DMSO, positive controls or DMSO only was transferred to the assay plate by a Pintool station (Kalypsys, San Diego, CA). The assay plates were incubated at 37 C and 5% CO2 for 5 hr. One uL of LiveBLAzer B/G FRET substrate (Life Technologies) was added using a Flying Reagent Dispenser (FRD, Aurora Discovery, San Diego, CA) and the plates were incubated at room temperature for 2 hr. Fluorescence intensity (405 nm excitation, 460 nm and 530 nm emissions) was measured using an Envision plate reader (PerkinElmer, Shelton, CT). For cytotoxicity read, 4 uL of CellTiter-Glo reagent (Promega Corporation, Madison, WI) was added to each well of the assay plates using FRD. After 30min incubation at room temperature, the luminescence intensity was measured using ViewLux plate reader (PerkinElmer).
# % is set by controls: 0 for no effect and ±100 for the full control effect.
row,SMILES,"activity change, negative = cytotoxicity"
1,Cc1cc(C(=O)O)ccc1[N+](=O)[O-],25.7% (inactive)
2,CCCCOC(=O)CCCCCCCC(=O)OCCCC,-2.44% (inactive)
3,CCCCCCCCO[C@@H]1O[C@H](CO)[C@@H](O)[C@H](O)[C@H]1O,2.01% (inactive)
4,CC[N+]1(CC)CCC(=C(c2ccccc2)c2ccccc2)C1C (stereo not given),19.1% [at 35.3 µM] (inactive)
5,NS(=O)(=O)c1ccc(N2CCCCS2(=O)=O)cc1,-5.77% [at 35.3 µM] (inactive)
6,Cc1ccc(N=Nc2c(O)c(C(=O)O)cc3ccccc23)c(S(=O)(=O)O)c1,1.11% [at 35.3 µM] (inactive)
7,CCCCC1=NC2(CCCC2)C(=O)N1Cc1ccc(-c2ccccc2-c2nn[nH]n2)cc1,5.99% [at 35.3 µM] (inactive)
8,CCCCC/C=C\C/C=C\CCCCCCCC(=O)NC(C)c1ccccc1 (stereo not given),5.62% [at 35.3 µM] (inactive)
9,CCC(C)c1cc(C(C)(C)C)c(O)c(C(C)(C)C)c1 (stereo not given),-21.9% (inactive)
10,CN(C)c1ccc(CCO)cc1,-14.9% (inactive)
11,O=C(Nc1ccc(S(=O)(=O)N2CCOCC2)cc1)c1cc(Cl)ccc1NS(=O)(=O)c1ccc(Cl)s1,-1.98% [at 35.3 µM] (inactive)
12,CCC(Cl)CCC(Cl)C(Cl)CC(Cl)C(Cl)C(Cl)CCl (stereo not given),9.31% (inactive)
13,O=C(O)C(S)C(S)C(=O)O (stereo not given),20.1% [at 35.3 µM] (inactive)
14,Nc1ccc(S(=O)(=O)Nc2ccccc2)cc1,0.082% [at 35.3 µM] (inactive)
15,Nc1cccc(S(=O)(=O)c2cccc(N)c2)c1,-3.14% (inactive)
16,NC(N)=NCCC[C@H](N)C(=O)O,6.19% [at 6.97 µM] (inactive)
17,CC(C)O.CC(C)O.CCOC(=O)/C=C(\C)O.CCOC(=O)/C=C(\C)O.[Ti],-2.04% (inactive)
18,CCc1c(C(=O)NN2CCCCC2)nn(-c2ccc(Cl)cc2Cl)c1-c1ccc(Br)cc1,7.11% (inactive)
19,CCO[C@H](Cc1ccc(OCCc2ccc(OS(C)(=O)=O)cc2)cc1)C(=O)O,-1.51% [at 35.3 µM] (inactive)
20,Cc1ccc(C(C)OC(=O)C2(C)CCC(C(=O)O)C2(C)C)cc1 (stereo not given),-0.989% [at 35.3 µM] (inactive)

row,SMILES,"activity change, negative = cytotoxicity"
1,CCC(C)O (stereo not given),-7.78% (inactive)
2,NCCCN1CCOCC1,-0.022% (inactive)
3,CCOC(=O)Cc1cccc2ccccc12,1.69% (inactive)
4,O=C1CCC(=O)O1,2.38% (inactive)
5,CC(C)OC(=O)C(C)N(C(=O)c1ccccc1)c1ccc(F)c(Cl)c1 (stereo not given),-17.5% (inactive)
6,C/C=C(/C(=C/C)c1ccc(OC(C)=O)cc1)c1ccc(OC(C)=O)cc1,-0.319% [at 35.3 µM] (inactive)
7,CC1=CC=C(C(C)C)CC1,0.388% (inactive)
8,C=CCOc1ccccc1OCC(O)CNC(C)C (stereo not given),1.56% [at 35.3 µM] (inactive)
9,C[N+]1(CC2COC(c3ccccc3)(C3CCCCC3)O2)CCCCC1 (stereo not given),-6.65% [at 35.3 µM] (inactive)
10,CCN(CC)CCNc1ccc(CNC=O)c2sc3ccc(OC)cc3c(=O)c12,-0.767% (inactive)
11,O=C(c1ccc(F)cc1)C1CCN(CCn2c(=S)[nH]c3ccccc3c2=O)CC1,-7.01% [at 35.3 µM] (inactive)
12,COc1ccc2cccc(CCNC(C)=O)c2c1,10.8% [at 35.3 µM] (inactive)
13,CC/C=C\CCOC(=O)CC,4.95% (inactive)
14,COc1ccc(C(=O)c2ccc(OC)cc2O)c(O)c1,4.03% (inactive)
15,C=C1C(=C/C=C2\CCC[C@]3(C)[C@@H]([C@H](C)/C=C/[C@@H](O)C4CC4)CC[C@@H]23)C[C@@H](O)C[C@@H]1O,2.12% [at 35.3 µM] (inactive)
16,CNC(=O)CN(CCN(CCN(CC(=O)[O-])CC(=O)NC)CC(=O)[O-])CC(=O)[O-].O.[Gd+3],-26.4% [at 35.3 µM] (inactive)
17,CCCC(=O)Nc1ccc(O)c(C(C)=O)c1,-3.58% [at 35.3 µM] (inactive)
18,C=CC(=O)OCCOCCOC(=O)C=C,22.1% (inactive)
19,CCCCNc1ccc(C(=O)OCCOCCOCCOCCOCCOCCOCCOCCOCCOC)cc1,0.297% [at 35.3 µM] (inactive)
20,Cc1ccc(C(=O)Oc2ccc(C(O)CNC(C)(C)C)cc2OC(=O)c2ccc(C)cc2)cc1 (stereo not given),-18.1% [at 35.3 µM] (inactive)
